Shown are actives, neighbours in structure and some others; about 7.9% of the full set was active somewhere.
Marburg entry inh: inhibitors of Marburg virus binding or cell entry. Potency, µM (doses to about 37.8 µM), for inactives: at the top dose activity change, negative = inhibition, actives largely listed as inhibitors. Marburg virus pseudotyped entry inhibition, cell reporter. AID 540276. actives 1.8% (n = 300,000); calls by dose curve; tested in HEK293 cells; note: potency is the fitted concentration of half-maximal effect
HCMV antiviral: blocks human cytomegalovirus replication | HFF cells, HCMV-luciferase reporter, 72 h; hits give low values | activity change, negative = inhibition, % at 57.5 µM | actives 4.5% (n = 410,000); in the data active = activity change below about -60%; inconclusive = no clear call, values can overlap the other calls; inactive = above about -39%
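Two compound doses tested in HFFs infected with HCMV-luciferase, MOI 1 PFU/cell, 72 h at 37C. Lysate luminescence read with OneGlo; data normalized against buffer-only and 10uM Salinomycin inhibitor controls.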
FMDV inh: blocks foot and mouth disease virus | FMDV antiviral cell-based qHTS | Potency, µM (highest dose often 57.9 µM), for the others: at the top dose activity change, negative = inhibition, actives largely listed as inhibitors | actives 1.2% (n = 410,000); calls by dose curve; tested in HEK293T cells; note: read-out not given here; potency is the fitted concentration of half-maximal effect; nearly all actives have a fitted effect of over 45% in size
HCV inhibitor: blocks hepatitis C virus. Huh7.5.1 HCVcc-Cre infection, luciferase reporter, 44 h. Potency, µM (titrated, usually from 41.8 µM), for inactives: top-dose activity change, negative = inhibition, most hits filed as inhibitors. actives 3.4% (n = 340,000). AID 651820; active = well fitted inhibition curve with a large enough effect; inconclusive = small, poorly fitted or top-dose-only effect, or another doubt; inactive = no such curve, though single readings can be large or run the other way; note: potency is the fitted concentration of half-maximal effect
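Compounds are dispensed onto cells plated 4 h earlier at 1,000 per well, with HCVcc-Cre virus (about 0.5 moi) added next. Following 44 h of culture, luminescent signal is measured for 15 sec after 15 min with substrate at room temperature.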
Lassa entry inh: blocks Lassa virus binding to or entry into cells; Lassa virus pseudotype entry inhibition, cell reporter; Potency, µM (highest dose often 37.9 µM), for the others: top-dose activity change, negative = inhibition, most hits filed as inhibitors; actives 1.2% (n = 300,000); calls by dose curve; tested in HEK293 cells; note: potency is the fitted concentration of half-maximal effect; nearly all actives have a fitted effect of over 50% in size
* = called active by the depositor; ? = inconclusive; . = not tested or not shown; ! = not active in a repeat; [ ] = dose if it differs, or a comment. % is set by controls: 0 for no effect and ±100 for the full control effect.

SMILES	Marburg entry inh	HCMV antiviral	FMDV inh	HCV inhibitor	Lassa entry inh
CCCN1C(=O)/C(=C/c2ccc(N3CCOCC3)cc2)NC1=S	.	-5	-16%	-21%	.
O=C(Nc1nnc(-c2ccncc2)o1)c1ccc(Br)s1	8.9µM*	-13	84%	?	?
COCCn1c(C)cc(C2=NNC(=Nc3ccc(Cl)cc3Cl)SC2)c1C	?	-21	5%	-12%	-15%
Cc1cc(C)c(NC(=O)CSc2ncc(S(=O)(=O)c3ccc(C(C)(C)C)cc3)c(=O)[nH]2)c(C)c1	12%[46.1 µM]	20	-26%	.	.
Clc1cccc(Cc2c(-c3ccco3)nc3ccc(Cl)cn23)c1	.	-18	40µM*	.	.
COc1cccc(CCNc2ncnc3sc(C(=O)N4CCN(C)CC4)c(C)c23)c1	.	.	-2%	.	.
COc1ccccc1CNc1cc(CSc2ccc(Cl)cc2)nc(C)n1	?	14	40µM*	?	-8%
CC(=O)N1CCc2cc(Br)cc(S(=O)(=O)N3CCN(c4cccc(C(F)(F)F)c4)CC3)c21	12%[46.1 µM]	4	0%	.	?
CCCc1nnc(NC(=O)c2nc(S(=O)(=O)Cc3ccc(C)cc3)ncc2Cl)s1	-2%[46.1 µM]	-107*!	35µM*	?	?
Cc1cc(/C=C(\C#N)C(=O)NC2CCCCCC2)c(C)[nH]1	?	-15	53%	-18%	-4%
CC1=C(O)C(=O)C=C2C1=CC=C1[C@]2(C)CC[C@@]2(C)C3C[C@](C)(C(=O)O)CC[C@@]3(C)CC[C@@]12C (some centres undefined)	.	.	4µM*	.	.
O=C(O)CCCCCC[C@@H]1C(=O)NC(=O)N1CC[C@@H](O)C1CCCCC1	4%	.	.	.	.
CCOc1ccc(S(=O)(=O)c2c(C(=O)c3ccc(C)c(C)c3)cnc3ccccc23)cc1	-13%[46.1 µM]	-3	-22%	.	.
c1ccc(C(c2cccs2)c2c[nH]c3ccccc23)cc1 (centres undefined)	.	-66*	?	.	?
O=[N+]([O-])c1ccc(/C=N/Nc2nc(-c3ccccc3)c3cc(Br)ccc3n2)o1	16%	?	?	?	13%
COc1ccc(F)cc1S(=O)(=O)Nc1ccc2c(c1)CCCN2C(=O)c1cccs1	.	-75*	0%	.	-8%[46.1 µM]
COc1ccccc1NC(=O)N1CCC(c2nc3cc(C)c(C)cc3[nH]2)CC1	?	-64*	15%	?	?
CCOc1ccc(CNC(=O)c2ccc3oc(=O)n(Cc4ccccc4)c3c2)cc1	.	-16	?	.	5µM*
Oc1ccc(NC(=S)N=Nc2c(O)[nH]c3ccc(Br)cc23)cc1	?	-91*	-19%	-14%	11µM*
Cc1cccc(NC(=O)c2sc3cccc(Cl)c3c2Cl)c1	.	50	35%	.	?
COc1ccc(C2C3=C(COC3=O)Oc3cc4c(cc32)OCO4)cc1OC (centres undefined)	-4%	-24	-20%	6%	-11%
CN(CC1COCCO1)C(=O)c1cnn(-c2ncc3c(n2)-c2ccccc2CCC3)c1C1CC1 (centres undefined)	.	.	39%	.	.
CNCCc1ccccn1	5%	36	0%	-20%[8.37 µM]	4%
COc1ccc(NC(=O)c2oc3ccc(S(=O)(=O)N(C)C4CCCCC4)cc3c2C)cc1	.	-72*	?	.	?
CCCc1nnc(SCC(=O)N2CCCC2)n1CC1CCCO1 (centres undefined)	12%	-8	-5%	5%	0%
SMILES	Marburg entry inh	HCMV antiviral	FMDV inh	HCV inhibitor	Lassa entry inh
COC(=O)c1cn(CCOc2ccccc2)c2ccccc12	-26%	105	-19%	13µM*	?
O=C1c2ccccc2C(=O)C1c1ccc2ccccc2n1	?	-30	?	9%	5.8µM*
Cc1ccc(NC(=O)C2CC(O)CN2C(=O)OCc2ccccc2)c(C)c1 (centres undefined)	0%[46.1 µM]	-63*	-4%	17%	5%[46.1 µM]
CNC(=S)N/N=C/c1cc(Br)c(OCc2ccncc2)c(OC)c1	.	22	-18%	-13%	.
COCCn1c(=O)[nH]c(=O)c2c1nc(-c1ccc(-c3ccc(Cl)cc3[N+](=O)[O-])o1)n2Cc1ccccc1	?	181	?	10µM*	10µM*
Cc1ccc2nc(N3CCN(C(=O)C4CC4)CC3)sc2c1	.	33	30%	.	7%[46.1 µM]
COc1ccc(C(=O)Nc2ccccc2-c2nc3ccccc3s2)cc1OC	0%[46.1 µM]	-23	0%	.	3%[46.1 µM]
COCC(=O)Nc1cc(C(=O)N2CCCOc3c(cccc3OC)C2)c2c(c1)nc(C1CCC1)n2C	.	.	-3%	.	.
CN(C)S(=O)(=O)c1ccc(Cl)c(NC(=O)CSc2nc3c(cc2C#N)C(=O)CCC3)c1	0%	-20	-16%	9%	-10%
COc1ccc(/C=C/C(=O)NCC2Cc3cc(Cl)cc(-c4ncccn4)c3O2)cc1 (centres undefined)	.	.	0%	.	.
CCOc1ccc(/C=N/NC(=O)C2CCCC2)c(OCC)c1	2%[46.1 µM]	?	16%	-11%	-25%[46.1 µM]
CN(C)c1ccc(CNC(=O)c2cccc(NC(=O)N3CCSc4ncccc43)c2)cc1	.	-6	?	.	-15%[46.1 µM]
Cc1ccc(S(=O)(=O)CC(=O)Nc2nc3c(C)cc(C)cc3s2)cc1	.	?	-2%	.	-2%[46.1 µM]
Cc1cc(C)c(S(=O)(=O)N2CCN(C(=O)CC(C)n3nc(C)nc3C)CC2)c(C)c1 (centres undefined)	.	-74*	-21%	.	.
O=C([O-])c1cc(-c2ccccc2)cc(-c2ccccc2)[n+]1CCc1ccc(Cl)cc1	.	-80*	35µM*	1%	.
Cc1ccccc1NC(=O)C(Cl)=C(Cl)Cl	?	-78*	?	?	-22%[46.1 µM]
O=C(CCS(=O)(=O)c1ccc(Br)cc1)N1CCN(c2ccc(Cl)cc2)CC1	?	-79*	?	-10%	14%
COc1ccccc1N1CCN(C(CNC(=O)C(=O)NCCc2ccccc2)c2cccnc2)CC1 (centres undefined)	.	-40	25µM*	.	-28%[46.1 µM]
Cc1ccc(S(=O)Cc2nc(-c3ccc(C(=O)NC(C)c4ccccc4)cc3)oc2C)cc1 (centres undefined)	.	-23	-30%	.	-14%[46.1 µM]
CNC(=O)C1CCC(Cn2c(=O)c3sccc3n(CC(=O)Nc3cc(F)ccc3F)c2=O)CC1 (centres undefined)	.	9	-3%	.	14%[46.1 µM]
Oc1ccc(N2CCN(c3ncnc4sc(-c5ccccc5)cc34)CC2)cc1	?	101	?	?	?
O=C(Cn1cc(SCc2c(F)cccc2Cl)c2ccccc21)N1CCCC1	.	-31	18%	.	-18%[46.1 µM]
CSc1nnc(CCNC(=O)/C=C/c2cccc(F)c2)n1-c1ccc(F)cc1	.	.	-15%	.	.
CCCCCCNC(=O)c1cn(CC)c2cc(N3CCN(C)CC3)c(F)cc2c1=O	.	2	-21%	10µM*	.
